The results in this text go back to PubChem BioAssay.

SMILES strings stand for the structures. For some of these results: Entries with a potency or affinity are not part of this list. The source made the active and inactive calls.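 Rule for the calls, unless noted: active = earlier screen potentiator hit that boosts the TRPC4 ion channel at some dose, with a dose response; inactive = no potentiation, no dose response, or not a prior hit.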

In assay [1] the test system is TRPC4 beta (transient receptor potential cation channel C4), mouse. In words: TRPC4 cation channel opening, retest – cell-based, Fluo4 calcium, HEK293 TRPC4beta/mu-opioid, duplicates, 10 µM, confirmation (AID 2426;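 active = fluorescence ratio normalized to control raised more than 50% in primary screen plus both repeat runs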;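 for activation: percent rise of integrated ratio over buffer wells lacking compound which define 0%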). The conditions noted are these: Fluo4 calcium fluorescence, at 10 µM; stronger effect = higher value.
Assay [2] deals with transient receptor potential cation channel C4 beta (TRPC4), mouse. In words: TRPC4 cation channel opening, second retest – cell-based, second round, Fluo4, HEK293 TRPC4beta/mu-opioid, 1 µM, confirmation (AID 2461;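 active = primary screen active and over 50% activation in each of two duplicate runs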). The following applies: Fluo4 calcium fluorescence, at 1 µM; stronger effect = higher value.
The subject of assay [3] is TRPC4 (transient receptor potential cation channel C4 beta), mouse. In words: potentiation of DAMGO EC20 TRPC4 response – cell-based, second round, Fluo-4, HEK293 TRPC4beta/mu-opioid, 1 µM, confirmation (AID 2554;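 active = primary screen hit whose fluorescence ratio, in both repeats, exceeds the weak agonist control mean by 3 SD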). The conditions noted are these: DAMGO EC20, Fluo-4 calcium flux, at 1 µM; stronger effect = higher value. In general terms: Calcium assays in cells follow changes in intracellular calcium, usually with a dye or a luminescent sensor.

For assay [4], the system named is TRPC4 beta (transient receptor potential cation channel C4), mouse. In words: potentiation of DAMGO EC20 TRPC4 response – cell-based, Fluo-4, HEK293 TRPC4beta/mu-opioid, confirmation (AID 2555;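 active = primary screen hit whose calcium fluorescence ratio, in both repeats, exceeds the weak agonist control mean by 3 SD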). The following applies: DAMGO EC20, Fluo-4 calcium flux, at 10 µM; stronger effect = higher value.
In assay [5] the target is Short transient receptor potential channel 4 (Mus musculus) (UniProt Q9QUQ5). The assay is described as follows: blockers of DAMGO-evoked TRPC4 calcium flux – cell-based, Fluo4, HEK293 TRPC4beta/mu-opioid, confirmation (AID 2636;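 active = calcium signal cut by more than 3 SD below the full-agonist control yet still positive, in both repeats and the earlier primary screen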). The following applies: at 10 µM; stronger effect = higher value.
Chain of Short transient receptor potential channel 4 (Mus musculus) (Q9QUQ5 whole entry, looked up): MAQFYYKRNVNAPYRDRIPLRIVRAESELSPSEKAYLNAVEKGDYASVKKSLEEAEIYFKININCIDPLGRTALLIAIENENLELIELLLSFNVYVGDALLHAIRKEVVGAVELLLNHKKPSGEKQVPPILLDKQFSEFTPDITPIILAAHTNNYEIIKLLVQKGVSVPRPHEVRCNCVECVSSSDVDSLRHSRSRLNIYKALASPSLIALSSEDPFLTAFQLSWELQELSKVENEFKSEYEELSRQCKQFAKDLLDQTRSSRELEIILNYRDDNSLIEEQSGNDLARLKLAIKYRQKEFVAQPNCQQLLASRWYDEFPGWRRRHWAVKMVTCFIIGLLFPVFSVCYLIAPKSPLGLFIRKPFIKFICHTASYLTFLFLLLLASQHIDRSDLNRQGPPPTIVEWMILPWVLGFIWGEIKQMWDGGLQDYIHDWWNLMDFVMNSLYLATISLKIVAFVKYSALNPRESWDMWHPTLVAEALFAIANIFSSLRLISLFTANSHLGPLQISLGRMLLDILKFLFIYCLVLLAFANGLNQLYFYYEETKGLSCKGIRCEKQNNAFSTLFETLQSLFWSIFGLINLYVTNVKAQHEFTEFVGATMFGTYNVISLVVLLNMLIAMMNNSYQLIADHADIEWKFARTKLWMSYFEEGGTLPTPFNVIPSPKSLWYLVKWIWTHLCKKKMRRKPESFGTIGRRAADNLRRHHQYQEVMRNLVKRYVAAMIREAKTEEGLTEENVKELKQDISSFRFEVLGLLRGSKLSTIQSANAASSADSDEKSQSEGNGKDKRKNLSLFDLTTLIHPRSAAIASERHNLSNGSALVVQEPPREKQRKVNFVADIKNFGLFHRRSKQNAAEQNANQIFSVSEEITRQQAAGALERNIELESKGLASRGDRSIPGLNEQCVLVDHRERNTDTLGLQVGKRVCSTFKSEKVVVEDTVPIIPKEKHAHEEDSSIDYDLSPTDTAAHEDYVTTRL
Assay [6] has the same target. The assay is described as follows: blockers of DAMGO-evoked TRPC4 calcium flux – cell-based, second round, Fluo4, HEK293 TRPC4beta/mu-opioid, 1 µM, confirmation (AID 2637;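 active = calcium signal ratio cut to more than 3 SD under the fully stimulated control mean yet still positive, in both repeats and the primary screen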). The following applies: at 1 µM; stronger effect = higher value.
Assay [7] shares this target. The assay is described as follows: calcium entry via TRPC4 opening agents – cell-based, HEK293 TRPC4/mu-opioid, Fluo-4 calcium, dose response (AID 434937;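 active = primary screen activator hit with a dose response curve and TRPC4 channel activation at any tested dose; inactive = no activation, no dose response, or not a primary hit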).
Assay [8] shares this target. In words: potentiation of DAMGO-evoked TRPC4 calcium signal – cell-based, HEK293 TRPC4/mu-opioid, Fluo-4 calcium, EC20 DAMGO, dose response (AID 434941).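 Note: calcium entry triggered by an EC20 dose of DAMGO at the co-expressed mu-opioid receptor.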
Assay [9] has the same target. The assay is described as follows: block of DAMGO-driven TRPC4 calcium entry – cell-based, HEK293 TRPC4/mu-opioid, Fluo-4 calcium, dose response (AID 434942;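 active = primary screen inhibitor hit that blocks the TRPC4 channel at some tested dose, yielding a dose curve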).
The target in assay [10] is Short transient receptor potential channel 6 (Mus musculus) (UniProt Q61143). In words: TRPC6 blockade by TRPC4 inhibitor hits – cell-based, HEK293, membrane potential dye, duplicate, selectivity assay for TRPC4 inhibitor project, confirmation (AID 434948;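 active = active in primary screen and both duplicates, each dropping signal beyond three positive-control SD with fluorescence still positive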). The conditions noted are these: HEK293 TRPC6, membrane potential dye fluorescence, at 10 µM, stimulated with maximal-effect acetylcholine; stronger effect = higher value.
Chain of Short transient receptor potential channel 6 (Mus musculus) (Q61143 whole entry, looked up): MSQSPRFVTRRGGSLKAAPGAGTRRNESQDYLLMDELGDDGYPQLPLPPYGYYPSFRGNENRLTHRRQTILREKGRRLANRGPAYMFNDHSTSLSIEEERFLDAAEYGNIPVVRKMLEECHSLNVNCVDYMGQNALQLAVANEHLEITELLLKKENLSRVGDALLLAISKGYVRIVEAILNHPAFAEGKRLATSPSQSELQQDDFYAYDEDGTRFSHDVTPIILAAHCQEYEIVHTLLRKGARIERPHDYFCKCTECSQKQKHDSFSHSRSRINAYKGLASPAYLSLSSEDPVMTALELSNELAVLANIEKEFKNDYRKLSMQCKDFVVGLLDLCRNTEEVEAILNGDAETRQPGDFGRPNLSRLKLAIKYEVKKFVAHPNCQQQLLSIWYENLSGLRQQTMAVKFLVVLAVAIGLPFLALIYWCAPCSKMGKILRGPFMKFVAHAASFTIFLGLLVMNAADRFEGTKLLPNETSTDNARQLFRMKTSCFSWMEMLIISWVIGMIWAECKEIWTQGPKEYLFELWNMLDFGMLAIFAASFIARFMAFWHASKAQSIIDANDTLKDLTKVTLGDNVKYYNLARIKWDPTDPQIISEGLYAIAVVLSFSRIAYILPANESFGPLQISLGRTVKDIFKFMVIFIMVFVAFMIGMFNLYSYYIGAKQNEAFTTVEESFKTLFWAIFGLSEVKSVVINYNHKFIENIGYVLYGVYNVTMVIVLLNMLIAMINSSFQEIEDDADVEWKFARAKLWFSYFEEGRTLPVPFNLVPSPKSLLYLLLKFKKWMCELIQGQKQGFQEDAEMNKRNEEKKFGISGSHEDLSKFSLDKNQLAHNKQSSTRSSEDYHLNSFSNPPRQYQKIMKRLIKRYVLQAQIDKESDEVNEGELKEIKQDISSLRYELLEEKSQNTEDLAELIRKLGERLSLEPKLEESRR

Assay [11] shares this target. The assay is described as follows: TRPC6 opening by TRPC4 activator hits – cell-based, HEK293, membrane potential dye, duplicate, selectivity assay for TRPC4 activator project, confirmation (AID 434950;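 active = membrane potential signal rise above negative control mean plus 3 SD in both duplicates, also active in the earlier TRPC4 screen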). The following applies: HEK293 TRPC6, membrane potential fluorescence, at 10 µM; activation: stronger effect = higher value; outcome: activation.
Assay [12] has the same target. In words: positive modulators of mouse TRPC6 channel – HEK293 cells, membrane potential dye, duplicate, selectivity assay for TRPC4 potentiator project, confirmation (AID 434952;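 active = compound raising the membrane signal above positive-control mean plus 3 SD in both repeats, and a primary screen hit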). The conditions noted are these: HEK293 TRPC6, membrane potential dye fluorescence, at 10 µM, maximal acetylcholine added after compound; stronger effect = higher value.
For assay [13], the target named is Short transient receptor potential channel 4 (Mus musculus) (UniProt Q9QUQ5). The assay is described as follows: calcium flux activators in TRPC4/5HT1a cells, counter-screen for TRPC4 activator project, cell-based, second counter screen, HEK293 TRPC4/5HT1a, Fluo-4 (AID 434977;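 active = calcium signal rise above buffer-control mean plus 5 SD in both duplicates, and also a hit in the primary screen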). The following applies: Fluo-4 calcium flux, at 10 µM; stronger effect = higher value.
Assay [14] is described as follows: serotonin-gated TRPC4 signal block – cell-based, second counter screen, HEK293 TRPC4/5HT1a, Fluo-4, counter-screen for TRPC4 inhibitor project, confirmation (AID 434978;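 active = primary screen active whose calcium signal fell more than 3 SD beyond the full-serotonin control mean in both duplicate plates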;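 for outcome: serotonin given first at submaximal then at maximal dose after compound preincubation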). The following applies: Fluo-4 calcium flux, at 10 µM, serotonin added to trigger calcium flux; stronger effect = higher value. For orientation: Counterscreens check selectivity or assay interference.
The test system of assay [15] is TRPC4 (mouse), co-expressed with 5HT1a in HEK293. In words: enhancement of serotonin-evoked TRPC4 response – cell-based, second counter screen, HEK293 TRPC4/5HT1a, Fluo-4, counter-screen for TRPC4 potentiator project, confirmation (AID 434979;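 active = signal rise over 3 SD above mean of control wells given weak agonist, in both repeats and first screen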). The following applies: Fluo-4 calcium flux, at 10 µM, serotonin added at its EC20 dose; stronger effect = higher value.
The nature of assay [16]: nonspecific calcium rise without TRPC4 – cell-based, HEK293 mu-opioid receptor line, counter-screen for TRPC4 activator project, confirmation (AID 449723;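 active = hit in primary screen, with calcium signal over 5 SD above buffer well mean in both duplicates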;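 note: counter screen cells carry the mu-opioid receptor alone and lack TRPC4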). The following applies: HEK293 mu-opioid cells, Fluo-4 calcium fluorescence, at 10 µM; stronger effect = higher value.
A short description of assay [17]: nonspecific potentiation of DAMGO calcium response – cell-based, HEK293 mu-opioid receptor line, counter-screen for TRPC4 allosteric potentiator project, confirmation (AID 449724;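 active = calcium signal rise more than 3 SD above the low-dose agonist control mean, in both duplicate plates and the primary screen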;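 note: HEK293 cells carrying mu-opioid receptor only with no TRPC4 channel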). The following applies: HEK293 mu-opioid receptor cells, Fluo-4 calcium flux, at 10 µM, compound added before EC20 DAMGO stimulus; stronger effect = higher value.

For orientation: inhibition means how much of the control response was suppressed. Consider `O=C(COc1ccc(Br)cc1Cl)c1ccc[nH]1`, for which the result in [1], in assay [2], in assay [3], in [4], in assay [6] and in assay [7] was inactive. Also, the outcome in assay [8], in assay [9], in [10], in assay [11], in assay [12] and in [13] was inactive. The result in assay [15], in [16] and in assay [17] was inactive. Moreover, the inhibition in [5] is 89% (active); in assay [14] it was 43.7% (active).
Turning to `CCCN1Cc2cccc(C(=O)N3CCN(c4cc(Cl)ccc4C)CC3)c2C1=O`, the result in assay [1], in [2], in assay [3], in [5], in [6] and in assay [7] was inactive. Also, the result in assay [8], in assay [9], in assay [10], in assay [11], in [12] and in assay [13] was inactive. The result in assay [14], in assay [16] and in [17] was inactive. Besides, the potentiation is 81% (active) in assay [4] and 49.8% (active) in assay [15].
With `COc1ccc(N=C2SCC(=O)N2Cc2ccccc2)cc1`, the outcome in [1], in assay [2], in [3], in assay [4], in assay [5] and in assay [6] was inactive. Besides, the outcome in assay [7], in [8], in assay [9], in assay [10], in [11] and in assay [12] was inactive. In addition, the result in assay [13], in [14], in assay [15], in assay [16] and in [17] was inactive.
On to `CN(C)CCCNc1c2c(nc3cc(-c4cccc(F)c4)nn13)CCC2`, for which the activation in [1] is 81% (active). In addition, the result in assay [2], in assay [3], in assay [4], in assay [5], in [6] and in [7] was inactive. Moreover, the result in [8], in assay [9], in [10], in assay [11], in [12] and in [13] was inactive. Besides, the outcome in assay [14], in [15], in [16] and in assay [17] was inactive.
As to `COCCSc1ccccc1C(=O)N1CCC(Cc2ccccc2)CC1`, the outcome in assay [1], in assay [2], in [3], in assay [4], in [5] and in assay [6] was inactive. The result in [7], in assay [8], in assay [9], in assay [10], in [11] and in assay [12] was inactive. In addition, the outcome in [13], in [14], in assay [15], in assay [16] and in [17] was inactive.
For the compound `CCN(CC)CCCNC(=S)N1CCN(c2nc3ccccc3n2CC)CC1`, the result in assay [1], in [2], in assay [3], in assay [4], in [5] and in assay [6] was inactive. In addition, the outcome in assay [7], in assay [8], in assay [9], in [10], in assay [11] and in assay [12] was inactive. Moreover, the result in assay [13], in [14], in assay [16] and in assay [17] was inactive. Moreover, the potentiation in assay [15] is 17.1% (active).
For `CCOc1cc(/C=C2\CN(CC)C/C(=C\c3ccc(O)c(OCC)c3)C2=O)ccc1O`, the result in assay [1], in [2], in assay [3], in assay [4], in assay [5] and in assay [6] was inactive. Moreover, the result in assay [7], in assay [8], in assay [9], in assay [10], in assay [11] and in assay [12] was inactive. Also, the result in assay [13], in [14], in assay [15], in assay [16] and in [17] was inactive.
For `COc1ccc(S(=O)(=O)N2CCCCCC2)cc1C(=O)N(C)Cc1ccc(Cl)cc1Cl`, the result in assay [1], in [2], in assay [3], in assay [5], in [6] and in assay [7] was inactive. The result in assay [8], in assay [9], in assay [10], in [11], in assay [12] and in [13] was inactive. Further, the outcome in assay [14] and in assay [16] was inactive. For the same compound, the potentiation was 46% (active) in assay [4] and 14.4% (active) in assay [15]. Moreover, the activation in assay [17] was 2180% (active).
For the compound `CCOC(=O)c1c(NC(=O)C2CCCO2)sc2c1CCC2` (stereo not drawn), the result in assay [1], in assay [2], in assay [3], in assay [5], in [6] and in assay [7] was inactive. The outcome in assay [8], in assay [9], in assay [10], in assay [11], in [12] and in assay [13] was inactive. Further, the result in [14], in assay [16] and in assay [17] was inactive. The figures for the potentiation in assay [4] and in assay [15] were 40% (active) and 47.8% (active), respectively.
Take `CCn1c(C)nc2cc(C(=O)N/N=C/c3cccc(O)c3O)ccc21`: the outcome in [1], in [2], in assay [5], in [6], in assay [7] and in assay [8] was inactive. For the same compound, the outcome in [9], in [10], in assay [11], in assay [12], in assay [13] and in assay [14] was inactive. In addition, the result in assay [16] and in assay [17] was inactive. For the same compound, the potentiation in assay [3] is 79% (active); in [4] it was 50% (active); in assay [15] it was 23% (active).
With `Cc1ccccc1-c1n[nH]c(=S)n1Cc1ccccc1`, the outcome in assay [1], in assay [2], in assay [3], in assay [4], in [5] and in [6] was inactive. The outcome in assay [7], in [8], in [9], in [10], in [11] and in assay [12] was inactive. In addition, the result in [13], in assay [14], in [15], in assay [16] and in assay [17] was inactive.
Consider `CCCCN(C)CCNC(=O)c1ccc(Cn2c(=S)[nH]c3ccc(Br)cc3c2=O)cc1`, for which the outcome in assay [1], in [2], in assay [3], in assay [5], in assay [6] and in assay [7] was inactive. Further, the outcome in [8], in [9], in assay [10], in [11], in assay [12] and in assay [13] was inactive. Besides, the outcome in assay [14], in assay [16] and in assay [17] was inactive. The potentiation in assay [4] was 16% (active); in assay [15], 33.5% (active).
For the compound `C=CCOc1ccc(Br)cc1/C=N/O`, the result in assay [1], in [2], in assay [3], in [4], in assay [5] and in assay [6] was inactive. The result in [7], in [8], in [9], in assay [10], in assay [11] and in assay [12] was inactive. Besides, the outcome in assay [13], in [14], in assay [15], in [16] and in [17] was inactive.
Consider `CCCn1c(N)c(C(=O)CSc2n[nH]c(-c3ccc(C)cc3)n2)c(=O)[nH]c1=O`, for which the outcome in assay [1], in assay [2], in assay [3], in assay [4], in assay [5] and in assay [6] was inactive. For the same compound, the result in [7], in assay [8], in assay [9], in [10], in [11] and in [12] was inactive. In addition, the result in [13], in [14], in assay [15], in assay [16] and in assay [17] was inactive.
